TGFb SMAD3 inh: qHTS for Inhibitors of TGF-b | HepG2 CAGA-GFP TGF-b/SMAD3 reporter, GFP fluorescence, 18 h; TGF-beta stimulated, 500 pg/mL final | Potency, µM (titrated, usually from 46.1 µM), most hits filed as inhibitors | AID 588855, 2011 | 1.2% of 410,000 active; also: nearly all actives have a fitted effect of over 65% in size
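Smad-responsive CAGA-GFP expression was quantified in HEPG2 cells exposed to compounds and 500 pg/mL final TGF-beta for 18 h at 37 degrees C; unstimulated wells defined full inhibition.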
TDP1 cell noCPT: qHTS for Inhibitors of human tyrosyl-DNA phosphodiesterase 1 (TDP1): qHTS in cells in absence of CPT; 15% of 420,000 active; DT40 Tdp1-/- hTDP1 cells, no CPT, ATP luminescence, 48 h; Potency, µM (doses to about 46.2 µM), usual class: inhibitors; also: nearly all actives have a fitted effect of over 55% in size
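Camptothecin absent (DMSO only). Human TDP1-complemented DT40 knockout cells, 400 cells/well, 37 °C for minimum 48 hr; ATP measured via CellTiter-Glo, 30 min dark incubation, luminescence.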
TDP1 cell CPT: qHTS for Inhibitors of human tyrosyl-DNA phosphodiesterase 1 (TDP1): qHTS in cells in presence of CPT; chicken DT40 Tdp1-/-;hTDP1 cells + 20 nM CPT, ATP luminescence, 48 h; Potency, µM (highest dose often 46.2 µM), actives largely listed as inhibitors; 12% of 420,000 active; AID 686979, 2013; also: nearly all actives have a fitted effect of over 55% in size
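Cell growth measured by CellTiter-Glo luminescence after a minimum 48 h, 37 C compound exposure with 20 nM CPT in Tdp1-knockout DT40 cells stably expressing hTDP1, seeded 400/well; qHTS titration format.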
ATXN2 expr inh: Primary qHTS for Inhibitors of ATXN expression. HEK-293 ATXN2-luciferase reporter, luminescence, 24 h. Potency, µM (highest dose often 57 µM), actives largely listed as inhibitors. 0.72% of 360,000 active. AID 1745845, 2022; also: nearly all actives have a fitted effect of over 55% in size
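ATXN2-luciferase reporter cells (luciferase flanked by upstream and downstream ATXN2 gene portions) were treated 24 h at 37 °C with compounds at up to 57 uM. SteadyGlo luminescence gave expression; GF-AFC fluorescence gave viability.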
ATXN viability: Viability Counterscreen for Primary qHTS for Inhibitors of ATXN expression; S2 cells (HEK-293 line with an ATXN2-luciferase reporter) viability, CellTiter-Fluor protease fluorescence, 24 h; Potency, µM (series often up to 56.7 µM), usual class: cytotoxic; 0.49% of 400,000 active; also: nearly all actives have a fitted effect of over 40% in size
HepG2 viability: qHTS for Inhibitors of TGF-b: Cytotox Counterscreen; AID 588856, 2011; HepG2 CAGA-GFP viability, ATP luminescence, 18 h; Potency, µM (doses to about 46.1 µM), most hits filed as cytotoxic; 0.76% of 410,000 active
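HepG2 CAGA-GFP cells (1000/well, DMEM with 1% FBS) received compound, then TGF-beta at 500 pg/mL final, and were incubated 18 hours at 37 degrees C. Viability was read by CellTiter-Glo luminescence. Media-only wells were set as complete cell-killing and DMSO as no toxicity.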
Hits are given with their value; – = inactive; ? = inconclusive; · = no result shown; ! = not active in a repeat; [ ] = another dose, or the depositor's remark. Shown are actives, neighbours in structure and some others; about 17% of the full set was active somewhere. Calls follow the shape of the dose curve; as a rule, active = well fitted curve in the direction sought with a large enough effect; inconclusive = small, poorly fitted or top-dose-only effect, or another doubt; inactive = no such curve, though single readings can be large; an effect the other way counts as inactive or inconclusive.

SMILES	TGFb SMAD3 inh	TDP1 cell noCPT	TDP1 cell CPT	ATXN2 expr inh	ATXN viability	HepG2 viability
C/C=C(/C)C(=O)O[C@H]1CC(C)=CC(=O)[C@@]2(C)CC[C@@](O)(C(C)C)[C@H]12	–	·	·	·	·	–
Cc1ccc(S(=O)(=O)N2C[C@H]3n4c(=O)ccc(=O)n4C[C@H](OC(=O)NCC4CCCCC4)[C@@]3(O)C2)cc1	?	3.7µM	2.6µM	16µM	22µM	–
C[N+]1(CC(=O)c2ccc(Cl)cc2)CCOCC1	–	–	–	·	·	–
CCC(=NOCc1ccccc1)C(=O)NNS(=O)(=O)c1ccc(C)cc1	–	–	–	–	–	–
O=C(Nc1ccc(F)cc1F)N1CCCN(c2ccc(C(F)(F)F)cn2)CC1	–	?	?	–	–	–
O=C(c1cccc(C(F)(F)F)c1)N1CCOC12CCN(c1ncc(C(F)(F)F)cc1Cl)CC2	?	23.1µM	23.1µM	–	–	–
CCN1C(=O)c2ccccc2S(=O)c2ccc(C(=O)N3CCN(c4ccccc4)CC3)cc21 (stereo not given)	–	18µM	?	–	–	–
Cc1cccc(OCCSc2nc3ccccc3n2CC(=O)N2CCOCC2)c1	·	–	–	·	·	–
CN(C)c1ccc(CC(=O)N2CCCC(c3cc(C(=O)Nc4ccccc4)no3)C2)cc1 (stereo not given)	–	?	?	–	–	–
CC(C)c1ccc2occ(CC(=O)Nc3cccc(C(F)(F)F)c3)c2c1	?	29.1µM	?	–	?	–
CSc1oc(-c2ccccc2)nc1S(=O)(=O)c1ccc(F)cc1	?	–	–	–	–	–
CCN(CC)C(=O)CC(c1ccc(OC)cc1)c1c(OC)cc(OC)c2c(-c3ccccc3)cc(=O)oc12 (stereo not given)	?	·	·	·	·	–
COc1cc(CNCCc2c[nH]c3ccccc23)ccc1OCc1ccc(F)cc1	?	18.4µM	14.6µM	?	·	–
CNC(=O)C1CCN(S(=O)(=O)c2c(C)noc2/C=C/c2ccccc2F)CC1	–	–	–	–	–	–
O=C(CC1Sc2ccccc2NC1=O)NNc1ccc(F)cc1 (stereo not given)	–	–	–	–	–	–
COc1cccc(Cn2c(=O)c(C)nc3cnc(N(C)C)nc32)c1	·	?	16.4µM	·	·	·
COc1cc2c(cc1NC(=O)c1ccccc1F)CCCC2	–	20.6µM	?	–	–	–
O=C(N/N=C/C1CC2C=CC1C2)c1ccccc1O (stereo not given)	–	–	–	·	–	–
O=[N+]([O-])C(/C=C(\Cl)[N+](=O)[O-])=C1N(Cc2ccc(Cl)nc2)CCN1Cc1ccc(Cl)nc1	?	?	?	–	–	20µM
COc1cccc(C2(CC(=O)N3CCN(c4nonc4C)CC3)CC(=O)N(C3CCCC3)C2=O)c1 (stereo not given)	·	?	?	·	–	·
O=c1cc(COc2ccc(Cl)cc2Cl)nc2scc(-c3ccccc3)n12	–	–	–	–	–	–
CCOC(=O)CSc1nnc(NC(=O)CN2CCCCC2)s1	–	?	?	–	–	–
CCOC(=O)c1[nH]c(C)c(C(=O)Nc2ccccc2C)c1C	–	1.5µM	1.6µM	–	–	–
CCn1c(O)c(C=Nc2ccccc2)n(-c2ccccc2)c1=S	–	5.8µM	6.5µM	–	–	–
COc1ccc(Cl)cc1S(=O)(=O)N1CCCC(C(=O)NCc2ccccn2)C1 (stereo not given)	–	–	–	–	?	–
SMILES	TGFb SMAD3 inh	TDP1 cell noCPT	TDP1 cell CPT	ATXN2 expr inh	ATXN viability	HepG2 viability
COC(=O)CSCc1nc(-c2ccc(C(=O)OC)cc2)oc1C	–	–	–	4.47µM	–	–
COCCOC(=O)C(C#N)c1nc2ccccc2nc1N1CCN(Cc2ccccc2)CC1 (stereo not given)	?	16.4µM	23.1µM	–	–	–
CC(=O)Nc1c(C(=O)Nc2ccccc2F)oc2ccccc12	?	?	–	–	–	–
O=C(c1ccc(Cl)c(S(=O)(=O)N2CCCC2)c1)N1CCN(c2ccc(F)cc2)CC1	–	13µM	?	–	–	–
COc1cc(OC)c(OC)cc1/C=C/c1nc2ccccc2o1	–	13µM	?	·	·	–
O=C(CSc1n[nH]c(-c2ccccn2)n1)Nc1ccc(Cl)cc1	–	4.6µM	6.5µM	20µM	–	–
C=CCNc1nc(-c2c(C)nc3ncccn23)cs1	–	–	–	–	–	–
O=C(NCc1ccc(Cl)cc1)C1CCN(S(=O)(=O)c2ccc(F)cc2)CC1	–	18µM!	3.7µM	–	?	–
COc1cc(C(=O)Nc2ccc(S(=O)(=O)N3CCCCC3C)cc2)cc(OC)c1OC (stereo not given)	–	?	21µM	–	–	–
CCCCCC(=O)NC(Cc1ccc(OC)c([N+](=O)[O-])c1)C(=O)O (stereo not given)	–	?	?	·	–	–
COc1ccc(-c2nc(S(=O)(=O)c3ccccc3)c(NCCCN3CCOCC3)o2)cc1	–	?	?	·	?	–
O=[N+]([O-])c1ccc(Sc2cccc3cccnc23)c2cccnc12	–	25.9µM	18.4µM	·	?	–
CCOc1ccc(NC(=O)c2noc3c2CSc2ccccc2-3)cc1	–	–	–	·	·	–
CC1(C(=O)NS(=O)(=O)c2ccc(Cl)s2)CCN1C(=O)c1ccc(C2CCCCC2)cc1 (stereo not given)	–	–	–	–	–	–
CC(OC(=O)CCC1CCCC1)C(=O)Nc1ccccc1[N+](=O)[O-] (stereo not given)	?	–	–	–	–	–
COc1ccc(-c2cn[nH]c2-c2ccc(OCc3ccccc3)cc2O)cc1OC	?	18µM	16µM	–	?	–
Cc1occc1C(=O)NNC(=O)Nc1ccc([N+](=O)[O-])cc1	–	–	–	·	–	–
COc1ccc(N2CCc3c(C)nc4c(OC)cc(OC)cc4c32)cc1	–	15µM	23µM	–	–	–
CCCCN1C(=N)N([C@@H](CCC)CN2CCC[C@H]2CN2C(N)=NC[C@H]2CC(C)C)C[C@H]1Cc1ccccc1	–	?	?	–	–	–
CSCC(C)N1CCC(n2nccc2NC(=O)c2ccccc2C)CC1 (stereo not given)	–	–	–	–	–	–
O=C(Nc1ccc(F)cc1)C1C(c2ccccc2)C1(Cl)Cl (stereo not given)	15.8µM	?	–	?	?	–
CCOc1ccc(N2CC(c3nc4ccccc4n3CCCOc3ccccc3OC)CC2=O)cc1 (stereo not given)	–	8.2µM	?	?	18µM	–
Cc1ccc(OCCSc2nc3ncnc(N)c3[nH]2)cc1	–	?	8.2µM	·	–	–
